Results filed as inconclusive are left out. Entries that show only a call come without a potency. Active and inactive are the calls of the source. Calls come from the whole dose curve; as a rule, active = well fitted curve in the direction sought with a large enough effect in the repeat runs; inconclusive = weak or mixed curves; inactive = no such curve, though single readings can be large; an effect the other way counts as inactive or inconclusive.
tested on: not listed separately; test: qHTS assay to identify small molecule antagonists of the constitutive androstane receptor (CAR) signaling pathway - cell viability counter screen (AID 1224837); details: HepG2-CYP2B6-hCAR viability, CellTiter-Fluor, 23 h, co-treated with 50 nM CITCO; series mostly up to 92.4 µM; note: nearly all actives have a fitted effect of over 45% in size
Summary of the method: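 Using CellTiter-Fluor, viability is scored in HepG2 cells stably carrying hCAR and a 2.2kb CYP2B6 reporter after 23 hr compound exposure across 15 concentrations, with CITCO present at 50 nM.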

Compound	outcome	activity change, negative = cytotoxicity
CCOCCOCCOC(C)=O	inactive	
Cc1ccc(OC(=O)CC(C)C)cc1	inactive	
COC(C)(C)CC(C)=O	inactive	
CCCOc1ccc(C(=O)OCCN(CC)CC)cc1N	inactive	
CC[N+](C)(CC)CC	inactive	
Nc1nc(Cl)cc(Cl)n1	inactive	
O=Cc1ccc(C(=O)O)cc1	inactive	
O=P(O)(O)C(O)(Cc1cccnc1)P(=O)(O)O	inactive	
CCCCCCCCC1CO1 (centres undefined)	inactive	
COc1cc2nc(N3CCN(C(=O)C4CCCO4)CC3)nc(N)c2cc1OC (centres undefined)	inactive	
CCCCCCCCCCCCCCCC(=O)OC		-4.04% [at 19 µM] (inactive)

target: Nuclear receptor subfamily 1 group I member 3 (Homo sapiens) (UniProt Q14994); test: qHTS assay to identify small molecule antagonists of the constitutive androstane receptor (CAR) signaling pathway (AID 1224838); details: HepG2-CYP2B6-hCAR luciferase, CITCO-stimulated, 24 h; series mostly up to 92.4 µM;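 note: HepG2 cells stably expressing hCAR with CYP2B6 luciferase reporter stimulated by CITCO; nearly all actives have a fitted effect of over 40% in size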
Summary of the method: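 Reporter luminescence was quantified after 24 h exposure of hCAR/CYP2B6-2.2kb double-stable HepG2 cells to compounds at 15 concentrations in the presence of 50 nM CITCO final.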

Chain of Nuclear receptor subfamily 1 group I member 3 (Homo sapiens) (Q14994 whole entry, looked up): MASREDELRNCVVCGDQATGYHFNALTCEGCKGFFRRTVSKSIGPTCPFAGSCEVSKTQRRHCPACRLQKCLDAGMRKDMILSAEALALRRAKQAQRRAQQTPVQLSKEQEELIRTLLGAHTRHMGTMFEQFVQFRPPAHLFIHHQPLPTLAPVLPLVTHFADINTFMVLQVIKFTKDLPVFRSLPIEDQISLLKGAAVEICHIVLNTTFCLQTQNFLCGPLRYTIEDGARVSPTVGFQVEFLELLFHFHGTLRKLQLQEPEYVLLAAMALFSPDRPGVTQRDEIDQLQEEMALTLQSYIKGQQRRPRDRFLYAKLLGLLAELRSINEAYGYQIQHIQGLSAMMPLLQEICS

Compound	outcome	activity, negative = inhibition
CCOC(=O)COc1ccc2c(C)c(CCN(CC)CC)c(=O)oc2c1Cl	inactive	
CCCCCCC(O)CO (centres undefined)	inactive	
NCC1CCC(C(=O)Oc2ccc(CCC(=O)O)cc2)CC1 (centres undefined)	inactive	
OCCC(F)(F)C(F)(F)C(F)(F)C(F)(F)C(F)(F)C(F)(F)F	inactive	
CCCCCCCCOCCC#N	inactive	
CC(=O)OC/C=C(/C)CCC=C(C)C	inactive	
CCCC(=O)C(CC)Sc1ccoc1C (centres undefined)	inactive	
CCCCCCCCCCCBr	inactive	
Clc1cc(Cl)c(Cl)c(Cl)c1Cl	inactive	
CCCCN=C(N)N=C(N)N	inactive	
COC(=O)c1c(C)cc(O)c(C)c1O	inactive	
CC(C)(C)C(=O)CCc1ccc(Cl)cc1	inactive	
Cc1ccccc1C#N	inactive	
CC(C)(C)c1ccc(N)cc1	inactive	
COc1cc(OC)cc(OC)c1	inactive	
Cc1ccc(Br)cc1	inactive	
C=CCON/C(CCC)=C1\C(=O)CC(C)(C)C(C(=O)OC)=C1O	inactive	

Compound	outcome	activity, negative = inhibition
C[C@@H]1CCC[C@H](C)N1CCCC(O)(c1ccccc1)c1ccccn1 (some centres undefined)	inactive	
NNC(=O)OCc1ccccc1	inactive	
CC(C)(C)c1ccc(C(=O)CCCCl)cc1	inactive	
C[C@@H](CN1CC(=O)NC(=O)C1)N1CC(=O)NC(=O)C1	inactive	
CC(C)(O)CCCC1=CCC(C=O)CC1 (centres undefined)	inactive	
O=C(c1ccccc1)c1cccc(O)c1	inactive	
O=CN1CCCCC1	inactive	
CN1C(CCl)Nc2cc(Cl)c(S(N)(=O)=O)cc2S1(=O)=O (centres undefined)	inactive	
CCOCCOCCOC(C)=O	inactive	
COC(C)(C)CC(C)=O	inactive	
CC[N+](C)(CC)CC	inactive	
Nc1nc(Cl)cc(Cl)n1	inactive	
O=Cc1ccc(C(=O)O)cc1	inactive	
O=P(O)(O)C(O)(Cc1cccnc1)P(=O)(O)O	inactive	
CCCCCCCCC1CO1 (centres undefined)	inactive	
COc1cc2nc(N3CCN(C(=O)C4CCCO4)CC3)nc(N)c2cc1OC (centres undefined)	inactive	
CCCCCCCCCCCCCCCC(=O)OC		-5.63% [at 19 µM] (inactive)

target: Nuclear receptor subfamily 1 group I member 3 (Homo sapiens) (UniProt Q14994); test: qHTS assay to identify small molecule agonists of the constitutive androstane receptor (CAR) signaling pathway (AID 1224839); details: HepG2 hCAR CYP2B6-luciferase, agonist mode, 24 h; series mostly up to 92.4 µM; note: nearly all actives have a fitted effect of over 15% in size; note: potency is the fitted concentration of half-maximal effect;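 for activation: HepG2 cells stably carrying human CAR and a CYP2B6 luciferase reporter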
Summary of the method: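 Luminescence read-out (ONE-Glo, 30 min, room temperature) from double-stable HepG2-CYP2B6-hCAR cells exposed 24 h to 15-point compound series in presence of 0.75 uM PK11195 final.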

Compound	Potency	activation
CCOC(=O)COc1ccc2c(C)c(CCN(CC)CC)c(=O)oc2c1Cl	inactive	
CCCCCCC(O)CO (centres undefined)	inactive	
NCC1CCC(C(=O)Oc2ccc(CCC(=O)O)cc2)CC1 (centres undefined)	inactive	
OCCC(F)(F)C(F)(F)C(F)(F)C(F)(F)C(F)(F)C(F)(F)F	inactive	
CCOC(=O)CC(C(C)=O)C(C)=O	inactive	
CCCCCCCCOCCC#N	inactive	
CC(=O)OC/C=C(/C)CCC=C(C)C	inactive	
CN(C)CCCN(C)C		-0.471% [at 8.39 µM] (inactive)
CCCC(=O)C(CC)Sc1ccoc1C (centres undefined)	inactive	
CCCCCCCCCCCBr	inactive	
Clc1cc(Cl)c(Cl)c(Cl)c1Cl	inactive	
CCCCN=C(N)N=C(N)N	inactive	
CC(C)(C)C(=O)CCc1ccc(Cl)cc1	inactive	
Cc1ccccc1C#N	inactive	
CC(C)(C)c1ccc(N)cc1	inactive	
COc1cc(OC)cc(OC)c1	inactive	
Cc1ccc(Br)cc1	inactive	

Compound	Potency	activation
C=CCON/C(CCC)=C1\C(=O)CC(C)(C)C(C(=O)OC)=C1O	inactive	
C[C@@H]1CCC[C@H](C)N1CCCC(O)(c1ccccc1)c1ccccn1 (some centres undefined)	inactive	
CC(C)(C)c1ccc(C(=O)CCCCl)cc1	21.1 µM (active)	
C[C@@H](CN1CC(=O)NC(=O)C1)N1CC(=O)NC(=O)C1	inactive	
CC(C)(O)CCCC1=CCC(C=O)CC1 (centres undefined)	inactive	
O=CN1CCCCC1	inactive	
CN1C(CCl)Nc2cc(Cl)c(S(N)(=O)=O)cc2S1(=O)=O (centres undefined)	inactive	
CCOCCOCCOC(C)=O	inactive	
Cc1ccc(OC(=O)CC(C)C)cc1	inactive	
COC(C)(C)CC(C)=O	inactive	
CCCOc1ccc(C(=O)OCCN(CC)CC)cc1N	inactive	
CC[N+](C)(CC)CC	inactive	
O=Cc1ccc(C(=O)O)cc1	inactive	
O=P(O)(O)C(O)(Cc1cccnc1)P(=O)(O)O	inactive	
CCCCCCCCC1CO1 (centres undefined)	inactive	
COc1cc2nc(N3CCN(C(=O)C4CCCO4)CC3)nc(N)c2cc1OC (centres undefined)	inactive	
CCCCCCCCCCCCCCCC(=O)OC		-1.6% [at 19 µM] (inactive)

— PubChem BioAssay (Tox21)
